Screens from PubChem.
MCF10A rerep = DNA re-replication induction in MCF 10a cells | MCF 10A DNA re-replication, Hoechst nuclear intensity, 48 h | Potency, µM (series often up to 46.1 µM), for inactives: at the top dose activity, positive = re-replication, usual class: activators | 350,000 tested, 2.9% active; also: % of control where 0% means no effect; nearly all actives have a fitted effect of over 50% in size
SW480 rerep = induces DNA re-replication in SW480 colon adenocarcinoma cells; SW480 DNA re-replication, Hoechst DNA content imaging, 48 h; Potency, µM (series often up to 46.1 µM), for inactives: top-dose re-replication activation, most hits filed as activators; 340,000 tested, 1.8% active; also: % of control where 0% means no effect; nearly all actives have a fitted effect of over 55% in size
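Quantitative HTS format with DMSO vehicle controls; 48 hr drug incubation at 37 C, then 40 min Hoechst staining and scanning imager measurement at 405 nm excitation.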
HT1080NT lethal = kills 2HG-producing HT-1080-NT fibrosarcoma cells | Potency, µM (doses to about 46.1 µM), for the others: at the highest dose activity, negative = less viability, most hits filed as cytotoxic | HT-1080-NT fibrosarcoma viability, CellTiter-Glo ATP luminescence, 48 h | 360,000 tested, 1.6% active | AID 686970;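 also: NT is the 2HG producing partner of a matched IDH1 knockdown line; 0% = DMSO-treated cells and -100% = media-only wells without cells; nearly all actives have a fitted effect of over 55% in size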
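Read-out is CellTiter-Glo luminescence after 10 minutes at room temperature, following 48 hours' compound treatment of HT-1080-NT cells (750 cells/well, RPMI, 5% FBS, 37 degrees C).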
HT1080 IDH1KD tx = kills HT-1080 cells with IDH1 knockdown; HT-1080 IDH1 knockdown viability, ATP luminescence, 48 h; 360,000 tested, 2% active; Potency, µM (top dose mostly 46.1 µM), inactives show at the top dose activity, negative = toxicity, hits mostly cytotoxic;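 also: 0% = DMSO wells and -100% = cell-free medium wells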
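Luminescent ATP read-out (CellTiter-Glo, 10 min at room temperature) after 48 h compound exposure at 37 °C gave viability of IDH1-knockdown HT-1080 cells. Activity was normalised to DMSO and cell-free wells, then fitted as concentration-response curves.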
KB-3-1 cytotox = KB-3-1 parental cell cytotoxicity. KB-3-1 viability, CellTiter-Glo ATP luminescence, 72 h. Potency, µM (highest dose often 46.1 µM), actives largely listed as cytotoxic. 400,000 tested, 1.4% active; also: % is scaled to controls: 0 for no effect and ±100 for the full control effect; nearly all actives have a fitted effect of over 60% in size
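Parental KB-3-1 adenocarcinoma cells in phenol-red-free DMEM with 10% FBS were pin-treated with compounds at several concentrations, incubated 72 h at 37 °C, and viability read by CellTiter-Glo luminescence; concentration-effect curves were fitted after normalization.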
KB-V1 cytotox = KB-V1 MDR subline cytotoxicity; KB-V1 MDR cells viability, CellTiter-Glo, 72 h; Potency, µM (highest dose often 46.1 µM), actives largely listed as cytotoxic; 400,000 tested, 3.4% active; AID 1347076; also: % is scaled to controls: 0 for no effect and ±100 for the full control effect; nearly all actives have a fitted effect of over 60% in size
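Cells of the MDR subline KB-V1 are plated, dosed with compound at multiple concentrations, and incubated 72 h at 37 degrees C; CellTiter-Glo is then added and luminescence read after 10 min.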
Numbers without * were called inactive; i = inactive; ? = inconclusive; . = no result shown; ! = a repeat was not active; [ ] = another dose, or the depositor's remark. An excerpt weighted towards active compounds, which were near 8% of everything screened. Calls follow the shape of the dose curve; as a rule, active = well fitted curve in the direction sought with a large enough effect; inconclusive = small, poorly fitted or top-dose-only effect, or another doubt; inactive = no such curve, though single readings can be large; an effect the other way counts as inactive or inconclusive. Potency is read from the fitted curve at half-maximal effect.

SMILES | MCF10A rerep | SW480 rerep | HT1080NT lethal | HT1080 IDH1KD tx | KB-3-1 cytotox | KB-V1 cytotox
Cc1cc(C)nc(NC(=O)/C=C/c2ccc3c(c2)OCO3)c1 | ? | -1% | ? | 4.6µM* | ? | ?
CCOc1ccccc1OCCN1CCC(Cc2ccccc2)CC1 | 18% | 16% | -3% | -17% | i | i
COc1ccc(Cl)cc1NC(=O)CNc1ccccc1CN(C)C1CCCCC1 | 10% | 16% | ? | 16µM* | i | ?
Cc1ccc(S(=O)(=O)C(CNC(=O)COc2ccc(Cl)cc2)c2ccco2)cc1 (stereo not given) | . | . | . | . | i | i
Cc1cccn2c(=O)c3cc(C(=O)NCC4CCCO4)c(=N)n(CCc4ccccc4)c3nc12 (stereo not given) | 26% | ? | 7% | 1% | i | i
COc1cc([N+](=O)[O-])cc(/C=N/NC(=O)c2cc(-c3ccccc3)nc3ccccc23)c1O | 6% | 16% | ? | ? | ? | ?
O=C(NCc1ccc(F)cc1)c1noc2c1CCCCC2 | 2% | 0% | 8% | 1% | i | 16µM*
O=C(N/N=C/c1cc2c3c(c1O)CCCN3CCC2)c1ccccc1O | 13µM* | 9.2µM* | ? | ? | 4.1µM* | ?
CC(C)C(NS(=O)(=O)c1ccccc1F)C(=O)OCC(=O)NCc1ccco1 (stereo not given) | -3% | -5% | 1% | 2% | i | i
Nc1c(C(=O)Nc2ccccc2)c2nc3ccccc3nc2n1CCCN1CCOCC1 | 10µM* | 18µM* | 23µM* | 18µM* | i | ?
COc1ccc(-c2cc(C(=O)Nc3cccnc3)c3ccccc3n2)cc1OC | ? | 0% | -5% | -15% | ? | 9.2µM*
CN1CCN(CCCN2c3ccccc3Sc3ccc(C(F)(F)F)cc32)CC1 | 23µM* | ? | 21µM*! | ? | ? | 21µM*!
CCn1cc(C(=O)NCc2ccco2)c(=O)c2cc(F)c(N3CCN(C(=O)c4ccco4)CC3)cc21 | 13µM* | -2% | -12% | -17% | i | i
Cc1cc(OCC(=O)Nc2cccc(-c3nc4ccccc4o3)c2C)cc(C)c1Cl | . | . | . | . | ? | i
CCN1CCN(Cc2c(O)ccc3c(=O)c(Oc4ccccc4Cl)c(C(F)(F)F)oc23)CC1 | . | . | . | . | i | i
Oc1ccccc1C1CC(c2cccs2)=NC(c2ccc(Cl)cc2)N1 (stereo not given) | 4.6µM* | 18µM* | ? | ? | ? | i
CCOC(=O)c1c(N)n(-c2ccc(C)c(C)c2)c2nc3ccccc3nc12 | . | . | . | . | i | i
Cc1cc(C)c(S(=O)(=O)c2ccccc2)c(Cl)n1 | -2% | -5% | -1% | 0% | i | i
CCOc1cc(CNc2ccc(N3CCCCC3)cc2)cc(Br)c1OCC(=O)NC(C)(C)C | ? | 11% | -11% | -5% | i | 15µM*
COc1ccc(CN2CCNC(=O)C2CC(=O)NCCSc2nccn2C)cc1OC (stereo not given) | 14% | 5% | 4% | 4% | i | i
CC(C)CN(C(=O)COC(=O)C12CC3CC(CC(O)(C3)C1)C2)c1c(N)n(Cc2ccccc2)c(=O)[nH]c1=O | . | . | 14% | 10% | i | i
C=CCNCCCOc1ccc(Cl)cc1Br | -1% | 8% | -14% | -20% | i | i
O=C(NCc1ccncc1)C(=O)Nc1nc(C23CC4CC(CC(C4)C2)C3)cs1 | ? | 7% | 0% | -8% | i | i
CCSc1nnc(-c2c[nH]c3ccccc23)o1 | -1% | -6% | -19% | 0% | i | i
